# Most compounds without a hit are left out; they make up all but 3.6% or so of the library.
# CendR NRP1 mod: modulators of CendR peptide binding to human neuropilin-1; O14786; FAM-RPARPAR peptide binding to NRP-1, fluorescence polarization; inhibition, % at 25 µM; 360,000 compounds, 0.85% hits; AID 602438;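 active = inhibition or corrected inhibition above about 18%, plus a signal ratio from 0.5 to 1.5, limit read from the data, passing the limit was not always enough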
# Target sequence (O14786 whole entry, looked up): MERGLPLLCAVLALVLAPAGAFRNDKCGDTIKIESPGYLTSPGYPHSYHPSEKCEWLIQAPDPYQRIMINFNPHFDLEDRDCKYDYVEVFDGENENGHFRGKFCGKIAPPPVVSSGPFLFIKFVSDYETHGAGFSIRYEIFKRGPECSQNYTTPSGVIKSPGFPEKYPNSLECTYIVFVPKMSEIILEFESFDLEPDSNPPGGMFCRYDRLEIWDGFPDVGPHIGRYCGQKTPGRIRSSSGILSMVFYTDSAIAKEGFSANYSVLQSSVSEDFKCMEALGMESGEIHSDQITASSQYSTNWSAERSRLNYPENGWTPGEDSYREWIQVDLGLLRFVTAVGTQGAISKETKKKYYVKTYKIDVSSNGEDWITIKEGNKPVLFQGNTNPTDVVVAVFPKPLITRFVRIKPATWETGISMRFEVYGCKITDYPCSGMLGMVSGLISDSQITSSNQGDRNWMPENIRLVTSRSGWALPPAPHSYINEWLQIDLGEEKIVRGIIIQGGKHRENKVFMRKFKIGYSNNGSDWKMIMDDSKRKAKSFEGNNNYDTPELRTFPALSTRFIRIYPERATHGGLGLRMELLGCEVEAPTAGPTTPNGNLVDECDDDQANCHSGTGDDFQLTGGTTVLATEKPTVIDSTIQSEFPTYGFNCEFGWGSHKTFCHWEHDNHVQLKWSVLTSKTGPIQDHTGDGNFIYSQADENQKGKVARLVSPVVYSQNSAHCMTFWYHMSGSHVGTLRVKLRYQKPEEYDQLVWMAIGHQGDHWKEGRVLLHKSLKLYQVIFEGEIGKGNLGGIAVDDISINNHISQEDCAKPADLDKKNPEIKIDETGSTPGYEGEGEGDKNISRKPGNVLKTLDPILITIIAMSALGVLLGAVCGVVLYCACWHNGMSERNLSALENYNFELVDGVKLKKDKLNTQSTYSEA
# CRFBP-R2 block: blocks CRF-induced signaling of the CRF-BP/CRF-R2 complex; HEK293 CRF-R2/CRF-BP, CRF-induced calcium fluorescence; inhibition, % at 11.8 µM; 350,000 compounds, 0.59% hits; AID 588475;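 active = inhibition of the ligand-induced calcium signal above about 50% at the single tested concentration, limit read from the data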
# Myeloid diff MLP: promotes myeloid progenitor differentiation. ER-HoxA9 myeloid progenitors, lysozyme-GFP differentiation, flow cytometry. calls only at 10 µM. 360,000 compounds, 1% hits. AID 624256;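 active = normalized GFP-positive differentiation at or above the plate's own cutoff, the solvent-only control mean plus 3 SD; inconclusive = no clear call, values can overlap the other calls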;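 also: cells exposed to compound for four days before flow analysis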
# NadD inh: inhibitors of Staphylococcus aureus NadD; purified NadD enzyme, colorimetric absorbance read-out; AID 602399; 360,000 compounds, 0.78% hits; inhibition, % at 20 µM; in the data active = inhibition above about 26%
# FAS-TE inh: inhibitors of human fatty acid synthase thioesterase domain; 360,000 compounds, 0.67% hits; recombinant FAS-TE, OMFH fluorogenic substrate, fluorescence endpoint; AID 602261; inhibition, % at 15 µM; P49327;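 active = compounds whose normalised, plate-corrected inhibition of enzyme fluorescence in the single-dose primary screen is 50% or more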
# Myeloid diff: compounds promoting myeloid differentiation; calls only; ER-HoxA9 myeloid progenitors, GFP/Mac1 double-positive flow; 2,300 compounds, 2% hits; shares compounds with Myeloid diff MLP;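 active = share of green or green-and-red cells above 9 and 9% in run 1 or 4 and 3% in run 2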
# GFP autofluor: counter-screen for myeloid differentiation promoters: compound fluorescence. shares compounds with Myeloid diff MLP. ER-HoxA9 myeloid progenitors, no estrogen, GFP autofluorescence flow cytometry; vehicle wells 0%, positive control 100%. fluorescence response, % (no concentration beside the values). 2,300 compounds, 7.4% hits. AID 651707;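 active = over 5% cells positive for green fluorescent reporter, or over 2% positive for both it and APC stain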
# A number is an active result; n = inactive; u = inconclusive; x = no result given; + = active, no number.
SMILES,CendR NRP1 mod,CRFBP-R2 block,Myeloid diff MLP,NadD inh,FAS-TE inh,Myeloid diff,GFP autofluor
COc1ccccc1/C=C1\SC(N2CCC(C)CC2)=NC1=O,n,n,n,n,n,x,x
COc1cccc(-n2cc(CN(C)Cc3nc(Cc4cccc(F)c4)no3)cn2)c1,n,n,n,n,n,n,n
O=C(NCCN1CCc2ccccc2C1)C1CCN(S(=O)(=O)N2CCC3(CC2)OCCO3)CC1,n,n,n,n,n,x,x
CC(C)c1ccc(C2(C)NC(=O)N(CC(=O)N3CCN(C(=O)c4cccs4)CC3)C2=O)cc1 (stereo not given),n,n,n,n,n,x,x
COc1ccc(S(=O)(=O)N2CCC(C(=O)NCCC(=O)NC3CC3)CC2)cc1,n,n,u,n,n,x,x
CCOc1cc(C(=S)N2CCOCC2)ccc1OC(=O)/C=C/c1ccc(OC)c(OC)c1,n,n,n,n,n,n,n
CCCCn1c(N)c(N(CC(C)C)C(=O)c2cccc(S(=O)(=O)N3CCN(C)CC3)c2)c(=O)[nH]c1=O,n,n,n,n,n,x,x
CCOC(=O)c1c(C)[nH]c(C(=O)N/N=C\c2ccccc2Cl)c1C,n,n,n,n,n,n,n
CCOC(=O)c1ccc(CNCc2ccc(C)cc2)cc1,n,n,n,n,n,x,x
Fc1ccc(/C=C/c2nnc(-c3cccs3)o2)cc1,n,n,n,n,n,x,x
CCOC(=O)c1ccccc1NC(=O)Cn1cnc2c(cnn2-c2ccccc2)c1=O,n,n,n,n,n,n,n
O=C(CNC(=O)c1ccc(Cl)cc1)NCC(F)(F)F,n,n,n,n,n,x,x
Cc1ccccc1S(=O)(=O)N1CCN(C)CC1,n,n,n,n,n,x,x
CC(C)Oc1cc(F)ccc1-c1cc(C(=O)Nc2cccc(C(F)(F)F)c2)[nH]n1,n,x,n,n,n,x,x
CCN(CC)c1ccc(N=C2C(=O)Nc3ccccc32)cc1,n,n,n,n,n,n,3.7
Cc1ccc(C2/C(=C(/O)c3ccc4c(c3)CC(C)O4)C(=O)C(=O)N2CCCn2ccnc2)cc1 (stereo not given),n,n,n,n,n,x,x
CSc1nc(N(C)C)nc(N(C)C#N)n1,n,n,n,n,n,x,x
C/C(=C1/SC(N2CCCC2)=NC1=O)c1ccc(Br)cc1,n,n,+,n,n,+,n
N#CCSc1ccccc1NC(=O)COC(=O)CCNC(=O)c1ccc([N+](=O)[O-])cc1,n,n,+,n,n,n,41
COc1ccc(Cn2c(=O)oc3ccc(C)cc32)cc1OC,n,n,+,n,n,n,n
CC1(C)CC(=O)C2=C(C1)N(Cc1ccco1)C(=O)C2(NC(=O)C1CCCCC1)C(F)(F)F (stereo not given),n,n,n,n,n,n,n
CC1(C)CC(Cc2ccccc2C(F)(F)F)N(C(=O)OC(C)(C)C)C1 (stereo not given),n,x,n,x,x,x,x
N#C/C(=C/c1cn(-c2ccccc2)nc1-c1cccc(S(=O)(=O)N2CCOCC2)c1)C(=O)NCc1ccco1,n,n,n,n,n,x,x
Cc1ccc(NC(=S)N(CCCN2CCCC2)Cc2cccn2Cc2ccc(Cl)cc2)cc1Cl,n,n,+,n,n,n,n
Cc1ccc(S(=O)(=O)N2CCCCC2CCNC(=O)C(=O)NCc2cccnc2)cc1 (stereo not given),n,n,+,n,n,n,n
SMILES,CendR NRP1 mod,CRFBP-R2 block,Myeloid diff MLP,NadD inh,FAS-TE inh,Myeloid diff,GFP autofluor
CC(C)CSc1ncnc2c1oc1nc3c(cc12)COC(C)(C)C3,n,n,n,n,n,n,n
COc1ccc(Cn2c(C3CC3)nc3ccc(NC(C)=O)cc3c2=O)cc1,n,n,+,n,n,n,n
CN(C)CCCNC(=O)c1cccc(-c2cnc3cccnn23)c1,n,x,n,n,n,x,x
N#CCC(=O)Nc1ccc(C(=O)NCCC(c2ccccc2)c2ccccc2)cc1,n,n,+,n,n,n,n
COc1ccc(CCn2c(=S)[nH]c3cc(C(=O)NCc4ccco4)ccc3c2=O)cc1OC,n,n,n,n,n,n,n
CCc1cc(Br)ccc1NC(=S)NCCc1ccccc1,n,n,n,n,n,x,x
COc1ccc(N(C(=O)c2cccnc2)S(=O)(=O)c2cc(OC)ccc2OC)cc1,n,n,n,n,n,x,x
Cc1cc(C)cc(C(=O)/C=C2\NC(=O)CS2)c1,n,n,n,n,n,n,n
OC(CNCCCN1CCCCC1)COc1ccccc1 (stereo not given),n,n,+,n,n,n,n
N#CCCn1cnc2c(=S)nc[nH]c21,n,n,+,n,n,n,n
CCOC(=O)N(C)C[C@@H]1OCc2cnnn2CCCC(=O)N([C@H](C)CO)C[C@H]1C,n,n,n,n,n,x,x
Cc1ccc(C(C(=O)NC2CCCCC2)N(C(=O)Cc2c[nH]c3ccccc23)c2ccccc2)o1 (stereo not given),n,n,+,n,n,n,n
CC(=O)Cc1cc(=O)c2c(C)cc(O)c(C3OC(CO)C(O)C(O)C3O)c2o1 (stereo not given),n,n,n,n,n,n,n
CCc1nc(OCc2ccccc2)c2sc3nc4c(cc3c2n1)COC(C)(C)C4,n,n,n,n,n,n,n
CCOc1ccccc1OC(=O)c1ccco1,n,n,n,n,n,n,n
CCOC(=O)c1cnc(SCc2nc(N)nc(Nc3ccc(F)cc3)n2)nc1N,n,n,n,n,n,x,x
CC(=O)Nc1cccc(Oc2nc(NC(C)C)nc3cc(-c4ccccc4)sc23)c1,n,x,n,n,n,x,x
CCCCn1c(N)c(N(CC(C)C)C(=O)Cc2ccc(S(=O)(=O)N3CCOCC3)s2)c(=O)[nH]c1=O,n,n,+,n,n,+,n
CN(C(=O)C(C)(C)C)[C@H]1C[C@H]2c3[nH]c4ccccc4c3CCN2C(=O)[C@H]1CO,n,n,n,n,n,n,n
COc1cc(C)c(CN2CCCCC2CO)cc1C (stereo not given),n,n,+,n,n,n,n
CCOC(=O)c1cnc(SCc2nc(N)nc(Nc3ccc(C)cc3)n2)nc1N,n,n,n,n,n,n,n
CC1(C(=O)NCc2ccc3c(c2)OCO3)CCN1Cc1csc2ccccc12 (stereo not given),n,x,n,n,n,x,x
CCc1noc(C)c1C(=O)OCC(=O)Nc1ccccc1SC,n,n,n,n,n,x,x
O=C1C2C(C(=O)N1CC1CCCO1)C1C=CC2C12CC2 (stereo not given),n,n,x,n,n,n,n
CCN1C(=O)C(CC(=O)NCCc2ccccc2)N(NC(=O)c2ccc(Br)cc2)C1=S (stereo not given),n,n,n,n,n,x,x
COc1ccc(NC(=O)C2Cc3c(-c4cccc(C(C)=O)c4)ccnc3O2)cc1 (stereo not given),n,x,u,n,n,x,x
COc1ccc(Cc2nc3ccc(C(=O)NC(C)C)cc3o2)cc1,n,n,n,n,n,n,n
Cc1ccc(NC(=O)[C@@H]2O[C@H](CO)[C@@H](O)[C@H]2O)cc1C(F)(F)F,n,x,n,n,n,x,x
CCCC1=[N+](CC(=O)c2ccccc2)CCn2c(C)ccc21,n,n,+,n,n,n,n

# Assay outcomes deposited in PubChem by several laboratories.
